hcDAF12 agonist: activators of H. contortus DAF-12 nuclear receptor | 370,000 tested, 1.4% active | HEK293 hcDAF-12 lit1-tk-luc reporter, luminescence; 0% DMSO, 100% Δ7-dafachronic acid | activation, % at 6.8 µM;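 active = activation above the mean of all tested compounds plus 3 SD, cut at about 5.5% in these data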;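 also: 100% = response to 3 µM Δ7-dafachronic acid high control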
hgDAF12 agonist: agonists of H. glycines DAF-12 nuclear receptor. AID 687014. HEK293 GAL4-hgDAF12 UAS-luciferase reporter, agonist luminescence; normalized to butyrate control. 370,000 tested, 1.8% active. activation, % at 6.8 µM;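 active = activation above a cutoff set at the mean of all screened compounds plus 3 SD, cut at about 10% in these data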;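 also: 0% = DMSO wells and 100% = sodium butyrate wells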
ssDAF-12 act: S. stercoralis DAF-12 activation, primary screen; 370,000 tested, 1% active; HEK293 ssDAF-12/GRIP1 lit1-tk-luc reporter, luminescence; % of 3 µM dafachronic acid response; activation, % at 6.8 µM;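 active = activation above the mean over all tested compounds plus 3 SD, cut at about 0.9% in these data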;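 also: 0% = DMSO-only wells and 100% = 3 µM delta7-dafachronic acid wells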
DAX1 inh-1: inhibitors of human orphan nuclear receptor DAX1 (NR0B1); 340,000 tested, 0.99% active; HEK293 Gal4-DAX1 luciferase reporter, luminescence; P51843; inhibition, % at 6.75 µM;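 active = inhibition above the mean over all tested compounds plus 3 SD, cut at about 4.2% in these data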;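 also: 0% = DAX1-transfected cells with DMSO and 100% = empty-vector control cells with DMSO; inhibition shows as a rise in luminescence from relieved DAX1 repression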
Target sequence (P51843 207-470 limits assumed): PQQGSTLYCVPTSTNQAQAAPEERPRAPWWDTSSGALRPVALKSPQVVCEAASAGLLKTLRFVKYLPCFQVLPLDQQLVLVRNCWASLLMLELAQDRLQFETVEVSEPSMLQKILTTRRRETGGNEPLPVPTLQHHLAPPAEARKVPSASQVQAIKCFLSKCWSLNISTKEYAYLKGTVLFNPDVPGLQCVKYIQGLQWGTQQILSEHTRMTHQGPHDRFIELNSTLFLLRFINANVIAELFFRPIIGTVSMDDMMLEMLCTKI
GAA850 FXN act: frataxin GAA850 promoter activation; 360,000 tested, 0.56% active; HEK293 lucGAA850 FXN promoter luciferase reporter, 24 h; percent of 10 µM SAHA response; AID 540364; activation, % at 6 µM;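 active = activation above the average of all compounds screened plus 3 SD, cutoff fixed separately per campaign, cut at about 7.5% in these data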;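 also: 0% = DMSO wells and 100% = 10 µM SAHA wells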
DAX1 inh-2: inhibitors of DAX1 repression of SF-1 activated StAR promoter | HEK293T StAR-luciferase reporter, SF-1/DAX-1 repression relief | inhibition, % at 6.8 µM | 370,000 tested, 1.1% active | AID 652010;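 active = inhibition above the mean over all tested compounds plus 3 SD, cut at about 3.6% in these data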;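 also: 0% = DAX-1 cells with DMSO and 100% = cells lacking DAX-1 with DMSO; higher inhibition means more luminescence from relief of DAX-1 repression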
* marks the source's active call; other numbers are inactive results; x = no result shown. An excerpt weighted towards active compounds, which were near 4.5% of everything screened.

SMILES	hcDAF12 agonist	hgDAF12 agonist	ssDAF-12 act	DAX1 inh-1	GAA850 FXN act	DAX1 inh-2
CC(=O)Nc1sc2c(c1-c1nc(-c3ccccc3)cs1)CCN(C(C)C)C2	6.3*	5.8	-0.1	x	x	x
COCCN(CCOC)c1ncnc2c1cnn2-c1ccc(Cl)cc1	-0.6	2.8	-1.3	1.1	-0.7	0.6
O=C(N/N=C/c1ccncc1)c1sc2ccccc2c1Cl	1.9	1.8	-1.5	-0.2	0.8	3.9*
Cc1ccccc1Nc1nc(N)nc(COC(=O)c2ccco2)n1	3.5	11.8*	0.5	2.8	3.2	2.4
CC(=O)N1CCc2cc(NC(=O)c3ccc(C)cc3)ccc21	1.9	10.6*	-1.2	-1.0	3.5	1.8
O=C(NC1=NCCS1)c1ccc(Cl)cc1	5.7*	8.8	-0.2	1.0	4.4	1.8
CCOC(=O)C1=C(C)N=c2s/c(=C/c3ccc(OCC(=O)O)cc3)c(=O)n2C1c1ccc(OC)cc1OC (stereo not drawn)	0.3	0.8	1.8*	-0.9	2.1	0.7
CSCCC(NC(=O)c1ccc(Cl)cc1)C(=O)OCC(C)=O (stereo not drawn)	0.9	-0.1	-1.9	5.6*	0.4	0.7
Cc1nnc2ccc(-c3ccc(NC(=O)c4ccco4)cc3)nn12	-0.5	-1.3	-1.7	1.5	2.3	-0.3
S=C(Nc1ccccc1)OC1CCC12CCC(c1ccccc1)CC2 (stereo not drawn)	-0.6	-2.4	-0.8	x	x	-1.3
Clc1cccc(-c2ccc(-c3nc4ccccn4c3NCc3ccccc3)cc2)c1	1.7	7.0	1.8*	0.1	1.1	0.9
COc1ccc(C(=O)NC(C)C2CC3CCC2C3)cc1 (stereo not drawn)	-1.4	2.9	-1.2	-0.5	1.6	0.1
CCCCCCCCN1CCS(=O)(=O)N(Cc2ccccc2)C(C(=O)OC)C1 (stereo not drawn)	-2.3	-1.2	-1.0	x	x	-0.7
CCCCOCCCNC(=O)C[C@@H]1C[C@@]2(C(=O)OCC)CCCC=C2N(CCc2ccc(OC)c(OC)c2)C1=O	-0.6	-0.8	-0.9	x	x	-0.3
O=C(NCc1cccnc1)c1cc(C2CCCCN2C(=O)c2ccc(Cl)cc2)on1 (stereo not drawn)	-1.7	-2.5	-1.3	x	-1.3	-0.5
Cc1nc(CSc2nnc(C)s2)cs1	-1.3	3.5	-1.0	4.7*	0.0	0.8
Cn1cccc1C(=O)Nc1nc(-c2ccccn2)cs1	1.2	6.3	-0.1	-0.7	-2.3	-0.5
CC1CCc2c(sc3ncn(CC(=O)N=Nc4c(O)[nH]c5ccccc45)c(=O)c23)C1 (stereo not drawn)	3.5	3.3	0.0	4.6*	2.6	-0.1
COCCN1CCCc2nc(-c3ccc(Br)cc3)ccc21	0.5	10.5*	-0.4	x	x	4.0*
Cc1cccc([C@H]2[C@@H]3C=CCC[C@@H]3C(=O)N2Cc2ccccc2)c1	-0.2	0.6	-1.6	-1.3	-1.2	3.8*
COCCCN1C(=O)[C@H](CC(=O)NCC2CCCCC2)[C@]2(C(=O)OC)CCCCC=C12	-1.0	-1.7	-1.3	x	x	-0.3
COc1ccc(OCc2cc(-c3ccc(Cl)cc3)no2)cc1	-0.6	0.7	-0.3	0.7	2.7	0.2
Cc1cc(NC(=O)CSc2nc(C3CC3)nc3sc(C)c(C)c23)no1	-1.4	-1.5	-1.6	4.1	-2.1	0.5
CCOC(=O)C1=CCN(S(=O)(=O)c2ccc(Br)cc2)C1c1cccc(Br)c1 (stereo not drawn)	-1.3	-0.9	-1.5	x	x	-1.3
Cc1ccc(C(=O)Nc2ccc3c(c2)ncn3C)cc1	3.6	8.9	0.1	1.7	2.8	3.1
SMILES	hcDAF12 agonist	hgDAF12 agonist	ssDAF-12 act	DAX1 inh-1	GAA850 FXN act	DAX1 inh-2
O=C(OC12CCCN(C1)/C(=C/c1ccc(Cl)cc1)C2)C1CCCC1 (stereo not drawn)	-0.4	-1.9	-0.9	x	x	0.2
O=C(CCNC(=O)Cn1ccc2ccccc2c1=O)NCCCN1CCOCC1	0.1	2.1	-0.8	5.1*	0.3	0.4
CCCCNc1c(-c2cccc(SC(C)CC)c2)nc2ccc(Cl)cn12 (stereo not drawn)	-0.4	0.2	-0.9	-0.9	1.3	0.9
c1ccc2[nH]c(-c3ccncc3)nc2c1	0.1	2.9	-0.3	0.5	2.6	-0.2
Cc1ccc(S(=O)(=O)N(C)[C@H]2C[C@H]3c4[nH]c5cccc(-c6ccccc6)c5c4CCN3C(=O)[C@H]2[C@H](C)O)cc1	-1.0	2.0	-1.2	x	x	0.2
O=C(Nc1ccccc1)Nc1nc2ncccn2c1-c1ccc(C(F)(F)F)cc1	1.5	5.2	-0.6	x	x	-0.6
Cc1ccc(NC(=O)C(=O)c2ccc(C)cc2)cc1	2.7	12.4*	0.0	1.3	3.3	2.1
N/C(=N\OC(=O)COc1ccccc1)c1ccccn1	0.3	11.1*	-0.6	2.5	5.7	2.7
CCCSc1nnc2nc(C)cc(C)n12	-3.2	1.2	-1.3	4.7*	-0.1	0.7
CCC(=O)Nc1ccc(-c2csc(NNC(C)=O)n2)cc1	0.9	2.4	0.9*	-0.4	1.6	0.1
O=C1NC(=Nc2ccccc2)S/C1=C\c1ccccc1	4.9	2.4	1.0*	3.1	4.0	0.2
Cc1ccc2occ(/C=N/NC(=O)c3ccc(Cl)cc3)c(=O)c2c1	-1.5	4.5	-1.0	-0.3	0.9	0.1
c1ccc(-c2nc3ccccc3[nH]2)nc1	5.3	10.4	1.3*	0.6	2.3	2.6
C[C@@H]1[C@@H](O)C[C@]2(C[C@@H](O)c3ccccc3O2)O[C@H]1c1ccccc1	-1.3	4.9	-1.2	x	x	0.5
O=S(=O)(c1ccc(OC(F)(F)F)cc1)N1CCCC(N2CCOCC2)C1 (stereo not drawn)	0.4	2.2	-1.1	4.6*	1.9	0.0
C/C(=N/O)c1no[n+]([O-])c1/C(C)=N\O	-0.7	0.4	-0.9	7.2*	0.4	-0.2
Nc1ccccc1SC(CC(=O)c1ccccc1)c1cccc([N+](=O)[O-])c1 (stereo not drawn)	4.6	3.8	-0.5	1.0	11.3*	-3.2
Cc1ccc(-n2c(C)cc(C(=O)CSc3nnnn3C)c2C)cc1	4.9	11.6*	0.4	-0.4	0.9	1.1
COC(=O)C[C@H]1CC[C@@H]2[C@H](COc3ccc(NC(=O)C(C)C)cc3C(=O)N2C)O1	-0.3	-1.3	-0.8	x	x	0.4
CCOC(=O)C1=CCN(S(=O)(=O)c2cccc(Cl)c2)C1c1cccc(Cl)c1 (stereo not drawn)	0.1	-1.5	-1.2	x	x	-1.1
Cc1cc(C(=O)CSc2nnnn2C)c(C)n1Cc1ccco1	3.1	11.7*	-0.1	1.8	3.1	0.8
S=C(Nc1ccccc1Cl)OCCN1CCCC12CCC(c1ccccc1)CC2 (stereo not drawn)	-0.9	1.2	-0.9	x	x	x
Cc1nnc(SCC(=O)N(C)c2ccccc2)n1-n1cccc1	x	x	x	4.7*	0.9	x
Cc1onc(C(=O)N2CCN(C(c3ccccc3)c3ccccc3)CC2)c1Br	2.5	2.0	-1.3	x	x	x
